Experiments:
Assay type in all cases: functional
[1] = system: Plasmodium falciparum; experiment: GSK_TCMDC: Inhibition of Plasmodium falciparum 3D7 in whole red blood cells, using parasite LDH activity as an index of growth. Test compounds present at 2uM
[2] = system: Plasmodium falciparum; experiment: GSK_TCMDC: Inhibition of Plasmodium falciparum Dd2 in whole red blood cells, using parasite LDH activity as an index of growth. Test compounds present at 2uM
[3] = system: HepG2; experiment: GSK_TCMDC: Percent inhibition of human HepG2 cell line. Test compounds present at 10uM.

| SMILES | Inhibition [1] | Inhibition [2] | Inhibition [3] |
| --- | --- | --- | --- |
| O=C(Cc1ccc(F)cc1)NC1CCN(c2ccnc3cc(Cl)ccc23)C1.O=C(O)C(F)(F)F (stereo not given) | 99% | 85% | 0% |
| COc1ccc(-n2nc(C(=O)NCc3ccccc3OC)c3ccccc3c2=O)cc1 | 100% | 94% | 2% |
| CCCCN(CCCC)C(=O)CC(O)c1cc2c(Cl)cc(Cl)cc2c2cc(C(F)(F)F)ccc12 (stereo not given) | 92% | 68% | 0% |
| CCCCCN1CCCN(Cc2cccc(NC(=O)c3ccc4ccccc4c3)c2)CC1.O=C(O)C(F)(F)F | 86% | 16% | 27% |
| COc1cc(C=CC(=O)N2CCC3(CC2)CC(=O)c2ccccc2O3)cc(OC)c1OC | 88% | 66% | 7% |
| CCn1ncc2c(NC3CCOCC3)c(CNC(=O)c3ccnn3C)c(C)nc21 | 98% | 98% | 0% |
| Cc1cccc2nc(-c3ccc(-c4cccc(CNCCNC(=O)c5ccnn5C)c4)s3)[nH]c12.O=C(O)C(F)(F)F | 100% | 87% | 17% |
| O=C(C=Cc1ccc(Cl)c(Cl)c1)NCCCCCN1CCCC(CCCNC(=O)c2ccc3c(c2)OCO3)C1 (stereo not given) | 95% | 4% | 30% |
| CC1(C)CC2CC(C)(CN2C(=O)c2cc(C(C)(C)C)nn2Cc2ccccc2)C1 (stereo not given) | 86% | 77% | 0% |
| Cc1cc(N)ncc1-c1ccc(NC(=O)Nc2cc(C(F)(F)F)ccc2F)cc1.O=C(O)C(F)(F)F | 100% | 23% | 15% |
| CS(=O)(=O)O.CSc1ccc2ccccc2c1CCNCCCCNCCc1c(SC)ccc2ccccc12 | 100% | 60% | 99% |
| Cc1cccc(NC(=S)NC2CCN(CCCCCNC(=O)/C=C/c3ccc(Cl)c(Cl)c3)CC2)c1 | 97% | 19% | 14% |
| COc1ccc2ncc(F)c(CCN3CC(O)C(CNCc4ccc5ccccc5c4)C3)c2n1.Cl (stereo not given) | 100% | 78% | 57% |
| CCC(C)NC(=O)CN1CN(c2ccccc2)C2(CCN(C(=O)c3ccc4ccccc4c3)CC2)C1=O (stereo not given) | 95% | 78% | 0% |
| CCN(CC)CCCC(C)N=c1cc(C=Cc2ccc([N+](=O)[O-])cc2)[nH]c2ccc(OC)cc12 (stereo not given) | 100% | 100% | 37% |
| N#Cc1ccc(N(CCOc2ccc(Cl)cc2)Cc2ccccc2C(F)(F)F)cc1C(F)(F)F | 91% | 64% | 3% |
| CCCCCn1c(Sc2ccc(C#N)c([N+](=O)[O-])c2)nnc1-c1ccccc1 | 93% | 15% | 22% |
| COc1ccc(Nc2cc(C)nc(Nc3ccc(NC(C)=O)cc3)n2)cc1 | 98% | 31% | 16% |
| Cc1cccc2nc(-c3cccc(-c4ccc(NC(=O)C(C)CN5CCN(C)CC5)cc4)c3)[nH]c12 (stereo not given) | 99% | 100% | 7% |
| CCCc1ccc(NC(=O)c2ccc(CN3CCCN(CC4CCCCC4)CC3)cc2)cc1.O=C(O)C(F)(F)F | 95% | 41% | 49% |

| SMILES | Inhibition [1] | Inhibition [2] | Inhibition [3] |
| --- | --- | --- | --- |
| O=C(/C=C/c1ccc(Cl)cc1)NCCCCCN1CCCC(C(=O)Nc2ccc(Cl)cc2)C1 (stereo not given) | 94% | 6% | 24% |
| Cl.O=C(/C=C/c1ccc(F)cc1)NC1CCC(CCN2CCCN(c3ccc(C(F)(F)F)cn3)CC2)CC1 (stereo not given) | 97% | 13% | 29% |
| O=C(Cn1c(CCc2cccc(F)c2F)cc(=O)c2ccccc21)N(CCN1CCCCC1)Cc1ccc(-c2ccc(C(F)(F)F)cc2)cc1.O=C(O)C(O)C(O)C(=O)O | 100% | 59% | 9% |
| CCOC(=O)c1ccc(NC(=O)N[C@@H](Cc2ccccc2)C(=O)NC2CCN(Cc3ccc(O)cc3)C2)cc1 (stereo not given in full) | 95% | 2% | 7% |
| Oc1ccc(Nc2nc(NCc3ccco3)c3ccccc3n2)cc1 | 100% | 78% | 7% |
| CN1CCC(C(=O)Nc2ccc(-c3ccc(-c4nc5ccccc5[nH]4)cc3)cc2)CC1 | 100% | 94% | 28% |
| CN(C)CCCN1CCN(Cc2ccc(-c3ccc(-c4nc5ccccc5[nH]4)s3)cc2)CC1 | 100% | 100% | 19% |
| CCCCN1CCN(CC(O)CNC(=O)Nc2ccc(Cl)cc2)CC1.O=C(O)C(F)(F)F (stereo not given) | 100% | 99% | 17% |
| O=C(Nc1cccc(CN2CCCN(CC3CCCCC3)CC2)c1)c1ccc(Cl)c(Cl)c1.O=C(O)C(F)(F)F | 91% | 15% | 39% |
| COc1ccc2nccc([C@@H](O)CN3CCC(NC(=O)c4ccc(-c5ccc(C#N)cc5)cc4)CC3)c2c1 | 100% | 91% | 42% |
| Cc1cc(NC(=O)Nc2ccc3ncccc3c2)c2ccccc2n1 | 93% | 27% | 6% |
| COc1ccc(CCN(Cc2cccs2)C(=O)c2cc3sccc3n2C)cc1OC | 94% | 97% | 0% |
| COc1cccc(CNC(=O)[C@H]2CNCCN2C(=O)CCCc2ccccc2)c1.O=C(O)C(F)(F)F | 91% | 95% | 56% |
| C=CCNC(=O)C(C)c1ccc2cc(OC)ccc2c1 (stereo not given) | 92% | 90% | 4% |
| COc1ccc(C(=O)Nc2cc(Cl)c3c(c2)C2CCCN2CC3)cc1C(F)(F)F.Cl (stereo not given) | 99% | 33% | 35% |
| CCOC(=O)c1c(C)n(-c2ccc(Cl)cc2)c2ccc(OC(=O)C=Cc3ccccc3)cc12 | 99% | 92% | 3% |
| COc1ccc2nccc([C@@H](O)CN3CCC(NC(=O)c4[nH]c5ccccc5c4-c4ccccc4)CC3)c2c1 | 96% | 68% | 18% |
| CC1(C)N=C(N)N=C(N)N1c1ccc(Cl)cc1.O=C(O)c1cc2ccccc2c(Cc2c(O)c(C(=O)O)cc3ccccc23)c1O | 95% | 4% | 42% |
| CN(C)Cc1ccc(-c2cc3c(Nc4ccc(OCc5cccc(F)c5)c(Cl)c4)ncnc3s2)[nH]1 | 100% | 84% | 8% |
| Cc1nc(-c2cccc(Nc3nccc(NCC(O)c4cccc(C(F)(F)F)c4)n3)c2)cs1 (stereo not given) | 100% | 99% | 14% |

| SMILES | Inhibition [1] | Inhibition [2] | Inhibition [3] |
| --- | --- | --- | --- |
| CC(C)CNCc1cccc(-c2ccccc2CNC2CCN(Cc3ccccc3)CC2)c1.O=C(O)C(F)(F)F | 100% | 39% | 25% |
| Nc1nc(N)c2c(ccc3c2ccn3CCCF)n1 | 94% | 0% | 61% |
| CCN(CC)CCN(Cc1ccc(-c2ccc(C(F)(F)F)cc2)cc1)C(=O)Cn1c(CCc2cccc(F)c2F)nc(=O)c2cccnc21.O=C(O)C(O)C(O)C(=O)O | 100% | 89% | 75% |
| Cc1cccc2nc(-c3cccc(-c4ccc(NC(=O)C5CC(=O)Nc6ccccc65)cc4)c3)[nH]c12 (stereo not given) | 87% | 56% | 15% |
| NC1=NC(c2ccccc2)(c2ccccc2)C(=O)N1CCOc1ccccc1 | 90% | 57% | 42% |
| CC(C)CCNCC(O)Cn1c2ccc(Cl)cc2c2cc(Cl)ccc21 (stereo not given) | 99% | 99% | 36% |
| Cl.ON=C1CCc2cc(-c3nc(-c4ccc(OCCN5CCCCC5)cc4)[nH]c3-c3ccncc3)ccc21 | 99% | 54% | 73% |
| Fc1ccc2[nH]c(-c3ccc(-c4ccc(CNCC5CCCO5)cc4)s3)nc2c1.O=C(O)C(F)(F)F (stereo not given) | 100% | 99% | 30% |
| O=C(Nc1ccc(Br)cc1)N1CCC(n2c(-c3ccccc3)nc3cccnc32)CC1 | 90% | 86% | 36% |
| COc1cc2c(cc1OC)CC(NCc1ccc(-c3ccc4nc[nH]c4c3)cc1)C2.O=C(O)C(F)(F)F | 97% | 92% | 40% |
| CCOc1cc(C)ccc1C1CCN(CCCCNC(=O)c2cnc(-c3ccc(C(F)(F)F)cc3)[nH]2)CC1 | 95% | 97% | 16% |
| O=C(NCc1ccc(C(=O)NC2CCCCCC2)cc1)c1ccc(O)c(-c2ccc(Cl)c(Cl)c2)c1 | 83% | 21% | 0% |
| Cc1cccc(Nc2nc3nonc3nc2Nc2cccc(Cl)c2Cl)c1C | 91% | 95% | 88% |
| Cl.O=C(/C=C/c1ccc(F)cc1)NC1CCC(CCN2CCc3ccc(-n4cccn4)cc3CC2)CC1 (stereo not given) | 89% | 16% | 23% |
| CCNc1cc(C(=O)N[C@@H](Cc2ccccc2)[C@H](O)CNC(C)(C)Cc2cccc(OC)c2)cc(N2CCCC2=O)c1.O=CO | 99% | 97% | 7% |
| COC(=O)c1noc(C)c1I | 99% | 2% | 5% |
| O=C(Nc1cccc(-c2ccc(-c3nc4cc(C(F)(F)F)ccc4[nH]3)cc2)c1)Nc1ccc(Cl)c(Cl)c1 | 100% | 51% | 93% |
| CCN(CCO)CCc1cccc(Nc2nccc(-c3c(-c4ccc(NC(=O)N(CC)CC)cc4)nn4ccccc34)n2)c1.Cl | 100% | 95% | 46% |
| O=C(NCc1ccccn1)C(c1cc2ccccc2o1)N1CCN(C(c2ccccc2)c2ccccc2)CC1 (stereo not given) | 95% | 68% | 17% |
| CN1CCC(C(=O)Nc2ccc(-c3cccc(-c4nc5cc(C(F)(F)F)ccc5[nH]4)c3)cc2)CC1 | 100% | 97% | 28% |

Reference: ChEMBL document CHEMBL1157539, “Thousands of chemical starting points for antimalarial lead identification” (Nature, 2010)
